Compound activity: PubChem BioAssay, National Center for Advancing Translational Sciences (NCATS)
HADH2 inh: inhibitors of human HADH2 dehydrogenase; Q99714; recombinant HADH2, NADH fluorescence, beta-hydroxybutyryl-CoA; Potency, µM (series often up to 57.1 µM), hits mostly inhibitors; 73,000 compounds, 3.4% hits; AID 886; also: nearly all actives have a fitted effect of over 60% in size
Target sequence (Q99714 whole entry, looked up, one chain of several): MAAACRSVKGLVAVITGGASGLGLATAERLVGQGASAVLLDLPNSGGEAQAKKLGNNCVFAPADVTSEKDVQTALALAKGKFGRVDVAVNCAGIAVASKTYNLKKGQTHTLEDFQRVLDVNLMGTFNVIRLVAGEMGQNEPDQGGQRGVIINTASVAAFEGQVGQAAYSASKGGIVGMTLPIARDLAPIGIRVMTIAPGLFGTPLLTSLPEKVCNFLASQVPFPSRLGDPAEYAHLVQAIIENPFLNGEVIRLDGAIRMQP
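20 nM HADH2 + cpd, 15 min RT; add 1 mM NAD+/90 uM beta-hydroxybutyryl-CoA; kinetic fluorescence 360/450 nm, 4 min. Tris-HCl pH 9.0, 0.01% Tween-20.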
HSD17B inh: blocks hydroxysteroid 17-beta dehydrogenase activity; 75,000 compounds, 7.6% hits; AID 893; Potency, µM (series often up to 57.1 µM), hits mostly inhibitors; recombinant HSD17B10, NADH fluorescence kinetic; Q99714;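 also: the protocol describes HADH2 (HSD17B10) and not the HSD17B4 of the title; nearly all actives have a fitted effect of over 70% in size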
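His-tagged E. coli-expressed HADH2 at 20 nM in 100 mM Tris-HCl pH 9.0 with 0.01 % Tween-20, preincubated 15 min with compound at room temperature. Reaction with 1 mM NAD+ and 90 uM beta-hydroxybutyryl coenzyme A; NADH fluorescence (360/450 nm) read kinetically over 4 min, last minus first point.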
Bst PK mod: pyruvate kinase (B. stearothermophilus) modulation. purified pyruvate kinase, luminescence ATP production; ribose 5-phosphate activator present at AC10. Potency, µM. 51,000 compounds, 1.2% hits; in the data active = potency below about 11 µM; inconclusive = mostly about 12 µM to 25 µM;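 the screen sought inhibitors and activators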
15-hLO inh: 15-hLO (ALOX15) enzyme inhibition; Potency, µM (series often up to 57.1 µM), hits mostly inhibitors; purified 15hLO-1, xylenol orange hydroperoxide absorbance; 74,000 compounds, 1.4% hits; P16050; also: nearly all actives have a fitted effect of over 55% in size
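Compounds were preincubated 15 min at room temperature with 40 nM purified human enzyme (25 mM Hepes pH 7.5, 0.01% Triton X-100); 50 uM arachidonic acid reacted 6 min. Fe-xylenol orange detection, 30 min, absorbance ratio 573/405 nm.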
FLuc inh: inhibitors of firefly luciferase. P08659. purified firefly luciferase, luminescence, 8 min. Potency, µM (doses to about 57.1 µM), hits mostly inhibitors. 72,000 compounds, 2.2% hits; also: nearly all actives have a fitted effect of over 40% in size
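Titration-based qHTS; buffer 50 mM imidazole pH 7.2, 50 mM KCl, 7 mM MgCl2, 10 uM ATP, 0.01% Tween 20, 0.05% BSA; luciferase/luciferin detector mix added after compound; 8 min, ambient; luminescence.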
ERK AVP block: inhibitors of vasopressin-stimulated ERK signaling pathway; HEK293-V1b, vasopressin-stimulated pERK AlphaScreen; Potency, µM (doses to about 57.5 µM), usual class: inhibitors; 72,000 compounds, 0.99% hits; also: nearly all actives have a fitted effect of over 55% in size
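V1b-HEK293 cells; cpd 30 min 37C; 25 nM vasopressin 5 min; lyse 10 min; AlphaScreen beads 5 hr RT. Normalized to DMSO basal and 25 nM vasopressin; AC50 by Hill fit.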
Each line names hits and unclear results; the compound was inactive in the other large screens. Most compounds without a hit are left out; they make up all but 11% or so of the library. Unless noted, calls follow the shape of the dose curve; as a rule, active = well fitted curve in the direction sought with a large enough effect; inconclusive = small, poorly fitted or top-dose-only effect, or another doubt; inactive = no such curve, though single readings can be large; an effect the other way counts as inactive or inconclusive.

Nc1nc(N)c(CCCCc2ccccc2)c(N)n1	none (no result: Bst PK mod)
COC(=O)CC1C2(C)CC34OC5(C)O[C@@]6(C7/C(=C(/OC)C(C)C)C(=O)OC(c8ccoc8)[C@@]7(C)C(OC(=O)C(C)C)C(OC)[C@]6(O5)[C@@]13C)C(OC)[C@]4(OC)C2OC(C)=O (some centres not stated)	none (no result: HADH2 inh, Bst PK mod, FLuc inh)
CCNC(=O)[C@@H]1O[C@@H](n2cnc3c(NCc4ccccc4)ncnc32)[C@@H](O)[C@H]1O	none (no result: HSD17B inh, Bst PK mod, 15-hLO inh, ERK AVP block)
CCC(C)(C)C	none (no result: Bst PK mod, FLuc inh)
CC(C)CC(NC(=O)C1CCC(C)CC1)C(=O)Nc1cccnc1 (configuration not stated)	none
CN1CCN(c2ncc3ncc(=O)n(-c4ccccc4)c3n2)CC1	HSD17B inh 25µM (no result: Bst PK mod)
COC(=O)c1ccc(OCc2nc(N)nc(N3CCOCC3)n2)cc1	none
O=C(O)C1Nc2c(O)cccc2C2C=CCC12 (configuration not stated)	HADH2 inh 13µM, HSD17B inh 7.9µM, 15-hLO inh inconclusive, ERK AVP block inconclusive (no result: Bst PK mod)
O=NN(Cc1ccc(Cl)cc1)[C@@H](C(=O)O)c1ccccc1	none (no result: Bst PK mod)
O=S(=O)(/N=C(/Nc1cc(N2CCOCC2)ncn1)c1ccc(F)cc1)c1ccccc1	ERK AVP block inconclusive
CC(C)[C@@H](CC(=O)N[C@@H]1CCCC[C@H]1C(=O)N[C@H](CC(=O)N[C@@H](CCC(=O)O)CC(=O)O)Cc1ccccc1)NC(=O)C[C@H](Cc1c[nH]c2ccccc12)NC(=O)[C@@H]1CCCC[C@H]1N	none (no result: HSD17B inh, Bst PK mod, 15-hLO inh, FLuc inh, ERK AVP block)
Cc1ccccc1C1CC(=O)NC2=C1C(=O)CCC2 (configuration not stated)	HSD17B inh 31.6µM
CN(C)S(=O)(=O)N1CCN(S(=O)(=O)c2ccc(F)cc2)CC1	none
CCOc1ccc(NC(=O)c2nccnc2CO)cc1	Bst PK mod inconclusive, FLuc inh 16µM
CC1CCC2C(=O)N3C(CCC(C)[C@H]3c3cccc(N4CCCC4=O)c3)C(=O)N2C1c1cccc(N2CCCC2=O)c1 (some centres not stated)	none (no result: Bst PK mod, FLuc inh)
Nc1c(OCC(=O)O)ccc2cc(S(=O)(=O)O)ccc12	none (no result: Bst PK mod)
O=C(c1cc(-c2ccccc2)on1)N1CCCC1	none
COc1ccc(-c2cc(C(F)(F)F)nc(SCC(=O)N3CC(C)OC(C)C3)n2)cc1OC (configuration not stated)	HADH2 inh inconclusive, HSD17B inh 5.01µM
O=C(CC1(O)C(=O)N(C/C=C/c2ccccc2)c2ccccc21)c1ccccn1 (configuration not stated)	HSD17B inh 25µM
CC(=O)OC1CC2C(C)(C)C(=O)[C@@H]3OC3[C@@]2(C)C2CC[C@]3(C)C(=CC(=O)OC3c3ccoc3)[C@]12C (some centres not stated)	none (no result: HADH2 inh, Bst PK mod, FLuc inh)
CC1(C)Cc2ccccc2-c2nc(NCCO)n(-c3ccccc3)c(=O)c21	HADH2 inh 5µM, HSD17B inh 25µM (no result: Bst PK mod)
CCN(CC)C(=O)Oc1ccc2c(=O)c(-c3ccc(OC)cc3)c(C)oc2c1	ERK AVP block 31.6µM
Cc1cc(O)c(C(C)C)cc1NS(=O)(=O)c1ccccc1	HADH2 inh 25µM
COc1ccc(C(=O)Nc2ccccc2-c2nnn(CC(=O)NCc3ccco3)n2)cc1	HSD17B inh 32µM
CCCn1c(-c2ccc(F)cc2)nc2c(NCCCN(CC)CC)nc(C)nc21	HSD17B inh 25µM (no result: Bst PK mod, FLuc inh)
Cc1c(C(=O)O)nc(/C=C\C(=O)O)[nH]c1=O	none (no result: Bst PK mod)
O=C(Nc1ccc(Nc2ccc3c(c2)C(=O)c2ccccc2C3=O)c2c1C(=O)c1ccccc1C2=O)c1ccccc1	none (no result: Bst PK mod)
CCOC(=O)N/N=C1/C[C@@H](O)[C@@H](O)[C@@H]2[C@@H]3C(=O)N(C4CCCCC4)C(=O)[C@H]3CC[C@H]12	none (no result: Bst PK mod)
CCCn1c(-c2ccc(F)cc2)nc2c(NCC3CCN(C)CC3)nc(C)nc21	HSD17B inh 25µM (no result: Bst PK mod, FLuc inh)
CC1=N[C@@](C)(COC(=O)[C@]2(C)N[C@](C)(CO)CO2)COC1=O	none (no result: Bst PK mod)
Cc1noc(C)c1COC(=O)c1ccc(-c2nc3ccccc3s2)s1	HSD17B inh 15.8µM
O=c1c2[nH]c3ccccc3c2ncn1CCCn1ccnc1	HSD17B inh 32µM
Cc1ccc2c(CC(=O)N3CCc4ccccc43)coc2c1	FLuc inh 20µM
